Results: ChEMBL document CHEMBL4513139, “CO-ADD screening of University of Strathclyde (UK) compounds”
Entries with a potency or affinity are not part of this list.

How the values were obtained:
Staphylococcus aureus = conditions: Concentration 32 ug.mL-1; ASSAY_TEST Inhibition of Bacterial Growth; detection method Absorption (OD600); MEDIA CAMHB; plate type 384well; NBS; CORNING #3640; time 18 hr
Escherichia coli = conditions: Concentration 32 ug.mL-1; ASSAY_TEST Inhibition of Bacterial Growth; detection method Absorption (OD600); MEDIA CAMHB; plate type 384well; NBS; CORNING #3640; time 18 hr

Row | Compound | Inhibition (Staphylococcus aureus) [%] | Inhibition (Escherichia coli) [%]
1 | CC(=O)Nc1cc(C(=O)Nc2cc(C(=O)Nc3cc(C(=O)NCCCN(C)C)n(C)c3)n(C)c2)n(C)c1.O=C(O)C(F)(F)F | 20.29 | -5.37
2 | CC(C)CCc1sc(NC(=O)c2cc(NC(=O)c3ccc(/C=C/c4cc5ccccc5nc4On4nnc5ccccc54)cc3)cn2C)nc1C(=O)NCCN1CCOCC1.O=C(O)C(F)(F)F | -16.43 | -13.53
3 | Cn1cc(NC(=O)c2cc(NC(=O)CCC(=O)O)cn2C)cc1C(=O)NCCN1CCOCC1.O=C(O)C(F)(F)F | -10.46 | -3.43
